# Test results taken from PubChem BioAssay (NCI).
# “And” between values parts separate entries of the source, which are not always exact repeats. Identical values can stand only once. About 79,000 compounds went through this panel and 15% of them were active in at least one assay; those are over-represented in the sample as a whole. Some structures have more than one record in an assay (separate samples or runs), and their calls can disagree. The source made the active and inactive calls. Rule as the data show it: active = growth inhibition above about 70%; inactive = the rest.
# Assays:
# [1] = NCI Yeast Anticancer Drug Screen. Data for the rad50 strain (AID 155);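 also: 0% = growth of vehicle-only cultures of the same strain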; conditions: S. cerevisiae rad50 strain growth inhibition, stronger effect = higher value
# Summary of the method: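 Inhibition values express reduced yeast growth in compound-treated cultures relative to vehicle-treated controls.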
# [2] = NCI Yeast Anticancer Drug Screen. Data for the mec2-1 strain (AID 157); conditions: S. cerevisiae mec2-1 strain, stronger effect = higher value
# Summary of the method: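 Strain: mec2-1 (DNA repair/cell cycle alteration). Compound exposure, then growth measured; inhibition expressed relative to vehicle.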
# [3] = NCI Yeast Anticancer Drug Screen. Data for the sgs1 mgt1 strain (AID 161);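 also: 0% = growth of cultures given vehicle only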; conditions: S. cerevisiae sgs1 mgt1 strain, stronger effect = higher value
# Summary of the method: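 Genetically altered yeast, compound exposure, growth inhibition relative to vehicle.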
# [4] = NCI Yeast Anticancer Drug Screen. Data for the cln2 rad14 strain (AID 165);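 also: 0% = growth equal to vehicle treated cultures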; conditions: S. cerevisiae cln2 rad14 strain, stronger effect = higher value
# Summary of the method: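 Compounds are applied to the cln2 rad14 yeast strain, and growth is then compared with that of vehicle-treated cultures to give inhibition.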
# [5] = NCI Yeast Anticancer Drug Screen. Data for the bub3 strain (AID 167); conditions: S. cerevisiae bub3 mutant strain, stronger effect = higher value
# Summary of the method: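 Steps: expose the mutant yeast strain to compound; grow alongside vehicle-treated cultures; measure growth; express inhibition against the vehicle cultures.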
# [6] = NCI Yeast Anticancer Drug Screen. Data for the mlh1 rad18 strain (AID 175); conditions: S. cerevisiae mlh1 rad18 strain growth inhibition, stronger effect = higher value
# Summary of the method: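 Read-out is yeast growth inhibition, calculated against vehicle-only controls. The compound was applied to a strain engineered with DNA damage repair alterations.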
# [7] = at 5.0 µM (retest, dose inferred, filed as 0.5)
# [8] = at 50.0 µM (retest, dose inferred, filed as 5.0)
Structure (SMILES),"growth inhibition [1, 7]","growth inhibition [1, 8]",growth inhibition ([1]; at 50.0 µM),"growth inhibition [2, 7]","growth inhibition [2, 8]",growth inhibition ([2]; at 50.0 µM),"growth inhibition [3, 7]","growth inhibition [3, 8]",growth inhibition ([3]; at 50.0 µM),"growth inhibition [4, 7]","growth inhibition [4, 8]",growth inhibition ([4]; at 50.0 µM),"growth inhibition [5, 7]","growth inhibition [5, 8]",growth inhibition ([5]; at 50.0 µM),"growth inhibition [6, 7]","growth inhibition [6, 8]",growth inhibition ([6]; at 50.0 µM)
O=C(/C=C/c1cccnc1)c1ccccc1,2% (inactive),48% (inactive),9.2% (inactive) and 25.8% (inactive),0% (inactive),67% (inactive),-9.2% (inactive) and 41.6% (inactive),-1% (inactive),65% (inactive),-15.7% (inactive) and 61.4% (inactive),5% (inactive),14% (inactive),15.1% (inactive) and 3.65% (inactive),0% (inactive),40% (inactive),-10% (inactive) and 25.5% (inactive),4% (inactive),36% (inactive),-21.9% (inactive) and 69.2% (inactive)
O=C(/C(=C\c1ccc(Cl)c(Cl)c1)c1ccccc1)c1ccc(O)cc1,51% (inactive),91% (active),94% (active),39% (inactive),95% (active),93.9% (active),48% (inactive),93% (active),94.1% (active),42% (inactive),93% (active),92.2% (active),43% (inactive),94% (active),91.8% (active),54% (inactive),92% (active),93.2% (active)
CCCCCCC(CCCCCCCCCCC(=O)OCC(CC)CC)OC(=O)CC (stereo not drawn),-4% (inactive),-4% (inactive),21.2% (inactive),-3% (inactive),-6% (inactive),7.9% (inactive),-4% (inactive),-23% (inactive),7.4% (inactive),-2% (inactive),-13% (inactive),21.4% (inactive),-3% (inactive),-5% (inactive),-6.9% (inactive),-3% (inactive),-6% (inactive),39.5% (inactive)
CCCCCCCCCCCCCCCCOP(=O)(O)OCC(NC(C)=O)C(=O)O (stereo not drawn),-2% (inactive),100% (active),99.2% (active),17% (inactive),100% (active),99.5% (active),4% (inactive),95% (active),99.3% (active),37% (inactive),99% (active),99.3% (active),1% (inactive),97% (active),99.5% (active),-1% (inactive),99% (active),99.4% (active)
COc1cc(/C=C/C(=O)NCCCCN=[N+]=[N-])ccc1OCc1ccccc1,-1% (inactive),-13% (inactive),89.8% (active),1% (inactive),-11% (inactive),82.2% (active),-7% (inactive),1% (inactive),27.4% (inactive),-9% (inactive),-13% (inactive),-3.15% (inactive),-6% (inactive),-8% (inactive),10.1% (inactive),-3% (inactive),-11% (inactive),39.9% (inactive)
O=C1/C(=C/c2ccc(Cl)cc2)Sc2scc(-c3cccc([N+](=O)[O-])c3)[n+]21,26% (inactive),99% (active),89.5% (active),36% (inactive),100% (active),90.4% (active),84% (active),99% (active),91.9% (active),44% (inactive),98% (active),90.5% (active),98% (active),99% (active),89.8% (active),35% (inactive),100% (active),91.8% (active)
CNC(=O)N(C)CN(C)C(=O)NC,0% (inactive),9% (inactive),17.1% (inactive) and 17.2% (inactive),-1% (inactive),2% (inactive),-11.9% (inactive) and 17.7% (inactive),-3% (inactive),7% (inactive),4% (inactive) and 19.8% (inactive),-4% (inactive),-9% (inactive),26.8% (inactive) and 18.6% (inactive),-5% (inactive),-8% (inactive),2.8% (inactive) and -19.9% (inactive),-5% (inactive),7% (inactive),3.75% (inactive) and 40.1% (inactive)
CC(=O)[O-].[O-]c1c(Cl)cc(Cl)cc1/C=N/Nc1ccccn1.[Zn+2],5% (inactive),93% (active),96.5% (active),16% (inactive),96% (active),87.8% (active),4% (inactive),96% (active),98.1% (active),-1% (inactive),93% (active),95.5% (active),-4% (inactive),96% (active),37.2% (inactive),3% (inactive),93% (active),97% (active)
CC(=O)OCC(OC(C)=O)C(OC(C)=O)C(OC(C)=O)C(OC(C)=O)C(/C=N/Nc1ccccc1)=N/Nc1ccccc1 (stereo not drawn),21% (inactive) and -14% (inactive),90% (active) and 4% (inactive),94.8% (active) and 57.6% (inactive),4% (inactive) and 1% (inactive),68% (inactive) and -7% (inactive),48.1% (inactive) and 4.7% (inactive),-12% (inactive) and -18% (inactive),50% (inactive) and 9% (inactive),47.8% (inactive) and 6.1% (inactive),23% (inactive) and 0% (inactive),86% (active) and 1% (inactive),44.4% (inactive) and 29.6% (inactive),7% (inactive) and -3% (inactive),87% (active) and -12% (inactive),86.3% (active) and 18.7% (inactive),26% (inactive) and -3% (inactive),93% (active) and -1% (inactive),95.2% (active) and 40.5% (inactive)
c1ccc(CSC(SCc2ccccc2)(c2ccccc2)c2ccccc2)cc1,30% (inactive),88% (active),14.4% (inactive) and 72% (active),13% (inactive),93% (active),5.7% (inactive) and 63.5% (inactive),2% (inactive),90% (active),14.8% (inactive) and 76.8% (active),11% (inactive),87% (active),18.2% (inactive) and 65.3% (inactive),-16% (inactive),83% (active),15.4% (inactive) and 74.8% (active),22% (inactive),92% (active),13.7% (inactive) and 81.3% (active)
COC(=O)C(=O)C(C(=O)C(c1ccccc1)c1ccccc1)c1nc2n(c1O)/C(=N/C(=O)Nc1ccc(Cl)cc1)N=N2 (stereo not drawn),0% (inactive),41% (inactive),76.6% (active),6% (inactive),58% (inactive),87.2% (active),6% (inactive),80% (active),85.7% (active),-11% (inactive),30% (inactive),56.3% (inactive),-1% (inactive),35% (inactive),41.2% (inactive),-3% (inactive),41% (inactive),78.5% (active)
COC(=O)[C@@H](NS(=O)(=O)CC12CCC(CC1)C2(C)C)C(C)(C)C,2% (inactive),50% (inactive),14.2% (inactive),1% (inactive),51% (inactive),26.1% (inactive),16% (inactive),70% (active),25.7% (inactive),6% (inactive),48% (inactive),21.4% (inactive),0% (inactive),54% (inactive),10.9% (inactive),0% (inactive),83% (active),58.6% (inactive)
CC(C)(C)OC(=O)NOc1ccc([N+](=O)[O-])cc1[N+](=O)[O-],22% (inactive),99% (active),98.7% (active) and 99.5% (active),4% (inactive),100% (active),99.5% (active) and 99.7% (active),38% (inactive),100% (active),99.5% (active),8% (inactive),99% (active),97.2% (active) and 99.5% (active),9% (inactive),99% (active),99.2% (active) and 99.5% (active),68% (inactive),97% (active),99.2% (active) and 99.7% (active)
CCCCC(O)CC (stereo not drawn),-6% (inactive),0% (inactive),-10% (inactive) and 9.8% (inactive),-8% (inactive),-3% (inactive),-42.2% (inactive) and 12.4% (inactive),-2% (inactive),1% (inactive),11.6% (inactive) and 27.9% (inactive),-3% (inactive),-1% (inactive),4.65% (inactive) and 48.2% (inactive),-6% (inactive),0% (inactive),-5.95% (inactive) and 1.55% (inactive),-4% (inactive),0% (inactive),0.4% (inactive) and -1.7% (inactive)
O=C(CCl)Nc1ccc(C(=O)N/N=C/c2ccc(Cl)cc2)cc1,57% (inactive),90% (active),-8.7% (inactive),26% (inactive),65% (inactive),-32.9% (inactive),42% (inactive),70% (active),-21.8% (inactive),23% (inactive),57% (inactive),7.05% (inactive),45% (inactive),82% (active),-14.4% (inactive),41% (inactive),80% (active),-27.7% (inactive)
Cn1c(N)nc(=O)c2[nH]cnc21,-1% (inactive),-1% (inactive),-4.3% (inactive),-1% (inactive),-2% (inactive),11.8% (inactive),-3% (inactive),-4% (inactive),6.9% (inactive),2% (inactive),-3% (inactive),86.8% (active),1% (inactive),-3% (inactive),-9.25% (inactive),-3% (inactive),0% (inactive),-17.2% (inactive)
